Compound activity (PubChem BioAssay)
Measles CPE = compounds protecting cells from measles virus cytopathic effect, primary screen, measles RdRp inhibitor project, single point, MLSMR library, absorbance; Measles virus-infected cells, CPE protection; protection (pct of control), % at 4 µM; 1.5% of 140,000 active; in the data active = protection mostly above about 24%, no sharp cut-off; inactive = mostly below about 26%
Arbovirus anti = antivirals against arbovirus infection, primary screen, cell-based, full library, 10K replicate subset. arbovirus infection cell-based antiviral screen. inhibition, % at 10 µM. 0.37% of 200,000 active. AID 1251, 2008; in the data active = inhibition above about 30%
Cl transport mod = KCC2 cotransporter modulators, thallium flux, primary screen, cell-based, HEK293 KCC2, FluoZin-2 fluorescence, MLSMR. KCC2 cells, thallium flux FluoZin-2 fluorescence. B-score of Tl+ flux slope (higher = more flux/activation; lower = inhibition) at 10 µM. 2.2% of 190,000 active;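 active = thallium flux slope and its plate-corrected score both differing from the plate sample mean at a set confidence after two filtering rounds, in either direction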;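 note: slope of fluorescence scaled to starting intensity during 10 to 20 s after thallium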
Target sequence (Q9H2X9 whole entry, looked up): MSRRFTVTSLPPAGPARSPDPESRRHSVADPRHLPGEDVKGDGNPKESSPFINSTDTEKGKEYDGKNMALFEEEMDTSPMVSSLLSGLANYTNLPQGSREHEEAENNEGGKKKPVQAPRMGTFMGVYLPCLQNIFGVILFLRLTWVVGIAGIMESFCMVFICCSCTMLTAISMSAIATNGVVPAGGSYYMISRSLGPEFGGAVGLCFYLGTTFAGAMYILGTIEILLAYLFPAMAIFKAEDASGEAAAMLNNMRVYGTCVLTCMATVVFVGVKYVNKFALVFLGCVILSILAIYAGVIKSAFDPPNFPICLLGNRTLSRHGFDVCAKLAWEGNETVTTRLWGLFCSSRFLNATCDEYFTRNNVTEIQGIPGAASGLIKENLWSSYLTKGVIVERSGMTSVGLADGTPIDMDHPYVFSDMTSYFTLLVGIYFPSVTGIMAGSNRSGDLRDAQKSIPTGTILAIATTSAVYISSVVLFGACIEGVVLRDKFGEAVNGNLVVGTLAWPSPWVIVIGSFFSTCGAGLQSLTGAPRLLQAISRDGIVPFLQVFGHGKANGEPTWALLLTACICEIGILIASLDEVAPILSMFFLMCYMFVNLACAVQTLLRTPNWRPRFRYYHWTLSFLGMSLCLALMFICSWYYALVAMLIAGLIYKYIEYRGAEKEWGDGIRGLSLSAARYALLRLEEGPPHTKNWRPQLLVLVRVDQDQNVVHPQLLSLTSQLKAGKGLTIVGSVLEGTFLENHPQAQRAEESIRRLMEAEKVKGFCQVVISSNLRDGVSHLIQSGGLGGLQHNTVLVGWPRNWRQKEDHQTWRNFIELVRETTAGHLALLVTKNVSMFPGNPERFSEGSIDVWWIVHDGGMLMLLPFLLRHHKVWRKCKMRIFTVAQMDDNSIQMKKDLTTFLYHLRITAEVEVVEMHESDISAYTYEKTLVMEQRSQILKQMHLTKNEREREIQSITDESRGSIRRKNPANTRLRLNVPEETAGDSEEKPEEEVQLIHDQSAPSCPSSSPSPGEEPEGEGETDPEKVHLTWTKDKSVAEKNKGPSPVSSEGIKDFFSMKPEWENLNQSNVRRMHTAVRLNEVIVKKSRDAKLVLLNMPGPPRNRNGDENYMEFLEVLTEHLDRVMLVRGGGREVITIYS
HSV augment = enhancers of HSV replication in host cells, fold increase, host cell viability; HSV replication augmentation in cells; maximum fold increase; 0.005% of 220,000 active; in the data active = maximum fold increase above about 1.5; inconclusive = no clear call, values can overlap the other calls; tested in PC3 cells
ROMK primary = ROMK potassium channel modulators, primary screen, cell-based, thallium flux, MLSMR library; Tet-inducible ROMK, thallium flux fluorescence; actives lie on both sides; 2% of 130,000 active; B-score at 10 µM;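 active = signal ratio slope over the read window, or its plate-corrected B-score, at least 3 SD from the plate mean, either direction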;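 note: B-score of the F/F0 ratio slope over 7 to 12 s after thallium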
ROMK hit retest = ROMK channel modulator hit retest, confirmation, cell-based, thallium flux, duplicate, resupplied hits; normalized thallium flux (F/F0 slope) at 10 µM; fluorescence ratio; stronger effect = lower value; 54% of 3,000 active; shares compounds with ROMK primary;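 active = Flux at 10 µM at least 3 SD below or above vehicle control mean in one or both replicates; inconclusive = no clear call, values can overlap the other calls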
Starred values were filed as active, the others as inactive; i = inactive; ? = inconclusive; . = not tested or not shown. A selection: hits, their analogues and other compounds. The true share with any hit is near 4%.

SMILES	Measles CPE	Arbovirus anti	Cl transport mod	HSV augment	ROMK primary	ROMK hit retest
OC(COCc1ccc(Cl)cc1)CN1CCN(CC(O)COCc2ccc(Cl)cc2)CC1 (stereo unspecified)	1	-40	-0.0016	i	-3*	0.054*
O=[N+]([O-])c1cccc(/C=N/Nc2nc(NCc3ccccc3)nc(N3CCOCC3)n2)c1O	.	-35	-1.6	i	-0.53	.
Cc1cccc(C(=O)NC(=S)Nc2ccc(S(=O)(=O)N3CCN(C)CC3)cc2)c1	19	4	0.72	i	.	.
COc1ccc(C)cc1NC(=S)NC(C)c1ccc(OC)c(OC)c1 (stereo unspecified)	.	7	-2.4	i	0.4	.
O=C(Oc1cccnc1)c1ccc(Cl)c(Cl)c1	3	13	1.9	.	-5.4*	?
Cn1c(-c2ccccc2)c(/C=N/NC(=O)c2ccc(O)cc2)c2ccccc21	.	.	-3.4	i	.	0.08
CO/N=C\CC(=O)Nc1ccc(Cl)c(Cl)c1	.	-13	0.0063	i	4.7*	0.082
Cc1cc(C)cc(NC(=O)Cn2nnc3ccccc3c2=O)c1	.	8	-0.12	i	1	.
CSc1nnc(CNS(=O)(=O)c2ccc(Cl)cc2)n1C	.	3	0.078	i	-0.094	.
Cc1cc(SCC(=O)OCC(=O)NCC2CCCO2)c(C)cc1Br (stereo unspecified)	.	20	-0.62	i	0.057	.
CCN(C#N)c1nc(NC(C)C)nc(NC(C)(C)C)n1	.	-6	-0.17	i	-7.8*	0.077
Cc1c(N2C(=O)/C(=C\C3CC=CCC3)SC2=S)c(=O)n(-c2ccccc2)n1C (stereo unspecified)	.	-5	-0.46	i	-6.6*	0.038*
Cc1ccc(/C=C2\SC(=S)N(CCCC(=O)Nc3ccccn3)C2=O)cc1	8	4	1.5	i	.	0.074
COc1ccccc1CNc1ncnc2nc[nH]c12	11	-1	-0.73	i	.	.
Cc1ccc(C(=O)O)cc1N=Cc1cc(Br)cc(Br)c1O	2	-2	0.019	?	5.1*	0.11*
O=C(N/N=C/c1cccs1)c1cc(-c2ccncc2)nc2ccccc12	6	-13	-0.81	i	4.2*	0.085
CCc1c(C)nc2ncnn2c1N1CCC(C(=O)Nc2cccc(C(C)=O)c2)CC1	10	-4	0.42	i	.	?
Cc1ccc(N=Cc2c(O)[nH]c3ccccc23)c([N+](=O)[O-])c1	.	-4	0.23	i	-0.16	.
CCCS(=O)(=O)c1nnnn1-c1cccc(OC)c1	6	-39	0.12	i	-8.4*	0.046*
COC(=O)c1cccc(Nc2nc(-c3cccnc3)nc3ccccc23)c1	.	.	-0.87	i	.	.
CCOC(=O)c1c(/N=C/C2=C(O)CCCC2=O)sc2c1CCCC2	.	.	0.0049	i	.	.
COc1ccc(N/C(N)=N/c2nc(CSc3nnc(C)s3)cc(=O)[nH]2)cc1	.	-9	-0.27	i	3.9*	0.079
CC1=C(C#N)C(=O)N(C2CCS(=O)(=O)C2)C(=O)/C1=C\c1ccc(C)o1 (stereo unspecified)	.	.	i	?	.	.
O=C(OCC(=O)N1N=C(c2ccc(Cl)cc2)CC1c1ccco1)c1ccco1 (stereo unspecified)	.	-4	0.85	i	-0.0069	.
OC1CCN(C(=S)Nc2ccc(Oc3ccccc3)cc2)CC1	.	1	-2.3	i	1	.
SMILES	Measles CPE	Arbovirus anti	Cl transport mod	HSV augment	ROMK primary	ROMK hit retest
O=c1c(/C=N/Nc2ccccc2)c(Sc2nnnn2-c2ccccc2)nc2ccccn12	11	-33	-0.069	.	-3.7*	0.04*
O=C1CN(C(=O)COC(=O)CCNS(=O)(=O)c2ccc(Cl)cc2)c2ccccc2N1	.	.	-0.068	i	.	.
COc1cccc(-c2nc(C=O)cs2)c1	.	6	-0.044	i	4.4*	0.1*
O=C(Cc1cn(Cc2cccc(Cl)c2)c2ccccc12)N1CCCC1	5	-19	0.032	i	-3.2*	0.059*
O=C(CSc1nnnn1C1CC2CCC1C2)Nc1ccnc2ccccc12 (stereo unspecified)	4	15	-0.43	.	.	?
CCN(CC)S(=O)(=O)c1ccc(NC=C(C#N)C#N)cc1	.	.	6	i	.	.
O=C(CSc1nnc(COc2ccccc2)o1)c1ccccc1	25	-6	.	i	-1.1	.
